Test results from PubChem BioAssay AID1159580 (chemical genetic matrix, 2015).
Where “and” joins values, the source holds several entries; their conditions need not be identical. Identical values can stand only once. Screen size: about 5,500 compounds; about 2,000 (36%) were called active. About 18% were inconclusive and are not listed. Cut-off read from the data, not from the text of the source: active = normalized growth mostly below about 0.91 (no sharp cut-off); inconclusive = no clear call, values can overlap the other calls; inactive = mostly above about 0.92. This is one part of the list.

Assay: chemical genetic growth profiling, strain panel (AID 1159580);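 note: tested at 20 µM; growth read once vehicle control cultures reached saturation at 30 °C; 1 = growth at the plate median or of vehicle wells; lower values mean less growth of the strain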
Conditions: S. cerevisiae deletion strains, growth OD

Measured: normalized growth

Nc1ncnc2nc[nH]c12
0.393 (active) and 1.02 (inactive): locus YHR030C, strain SLT2, stronger effect = lower value
inactive: locus YAL013W, strain DEP1, stronger effect = lower value 0.94 | locus YAL021C, strain ccr4, stronger effect = lower value 0.99 | locus YAL026C, strain drs2, stronger effect = lower value 0.99 | locus YAL030W, strain snc1, stronger effect = lower value 0.981 | locus YBL061C, strain skt5, stronger effect = lower value 0.98 | locus YBR009C, strain hhf1, stronger effect = lower value 0.992 | locus YBR023C, strain chs3, stronger effect = lower value 0.986 | locus YBR171W, strain sec66, stronger effect = lower value 0.976 | locus YBR229C, strain ROT2, stronger effect = lower value 1.02 | locus YBR231C, strain swc5, stronger effect = lower value 0.982 | locus YBR279W, strain paf1, stronger effect = lower value 0.993 | locus YCL011C, strain gbp2, stronger effect = lower value 0.978 | locus YCL016C, strain dcc1, stronger effect = lower value 0.973 | locus YCL029C, strain bik1, stronger effect = lower value 0.923 | locus YCL061C, strain MRC1, stronger effect = lower value 0.981 | locus YCL069W, strain vba3, stronger effect = lower value 0.99 | locus YCR088W, strain abp1, stronger effect = lower value 0.985 | locus YDL005C, strain med2, stronger effect = lower value 0.985 | locus YDL035C, strain GPR1, stronger effect = lower value 0.894 | locus YDL040C, strain nat1, stronger effect = lower value 0.983 | locus YDL101C, strain DUN1, stronger effect = lower value 0.968 | locus YDL185W, strain tfp1, stronger effect = lower value 1.01 | locus YDR001C, strain nth1, stronger effect = lower value 0.983 | locus YDR069C, strain doa4, stronger effect = lower value 1.01 | locus YDR137W, strain rgp1, stronger effect = lower value 0.985 | locus YDR150W, strain NUM1, stronger effect = lower value 1.02 | locus YDR159W, strain sac3, stronger effect = lower value 1 | locus YDR162C, strain NBP2, stronger effect = lower value 0.951 | locus YDR195W, strain ref2 0.998 | locus YDR297W, strain sur2, stronger effect = lower value 1.01 | locus YDR318W, strain mcm21, stronger effect = lower value 0.939 | locus YDR334W, strain swr1, stronger effect = lower value 0.982 | locus YDR335W, strain msn5, stronger effect = lower value 0.984 | locus YDR388W, stronger effect = lower value 0.98 | locus YDR392W, strain spt3, stronger effect = lower value 0.968 | locus YEL003W, strain gim4, stronger effect = lower value 1.01 | locus YEL037C, strain rad23, stronger effect = lower value 0.984 | locus YEL061C, strain CIN8 (second series), stronger effect = lower value 0.986 | locus YEL061C, strain CIN8, stronger effect = lower value 0.996 | locus YER015W, strain faa2, stronger effect = lower value 0.994 | locus YER016W, strain bim1, stronger effect = lower value 0.994 | locus YER110C, stronger effect = lower value 1 | locus YER111C, strain swi4, stronger effect = lower value 0.983 | locus YER155C, strain BEM2 (second series), stronger effect = lower value 0.989 | locus YER167W, strain BCK2, stronger effect = lower value 1.01 | locus YFR010W, strain ubp6, stronger effect = lower value 0.982 | locus YGL078C, strain dbp3, stronger effect = lower value 0.969 | locus YGL167C, strain pmr1, stronger effect = lower value 0.979 | locus YGL173C, strain kem1, stronger effect = lower value 0.984 | locus YGL227W, strain vid30, stronger effect = lower value 0.987 | locus YGL240W, strain doc1, stronger effect = lower value 0.997 | locus YGL248W, strain PDE1, stronger effect = lower value 0.9 | locus YGL253W, strain hxk2, stronger effect = lower value 0.987 | locus YGR135W, strain pre9, stronger effect = lower value 0.922 | locus YHR013C, strain ard1, stronger effect = lower value 0.975 | locus YHR027C, strain rpn1, stronger effect = lower value 0.979 | locus YHR079C, strain IRE1 (second series), stronger effect = lower value 0.974 | locus YHR079C, strain IRE1, stronger effect = lower value 1.02 | locus YHR094C, strain hxt1, stronger effect = lower value 0.999 | locus YHR142W, strain chs7, stronger effect = lower value 0.955 | locus YHR200W, strain rpn10, stronger effect = lower value 0.998 | locus YIL125W, strain kgd1, stronger effect = lower value 0.991 | locus YIR030C, strain dcg1, stronger effect = lower value 0.988 | locus YJL092W, strain hpr5, stronger effect = lower value 0.99 | locus YJL095W, strain BCK1 (second series), stronger effect = lower value 0.984 | locus YJL115W, strain asf1, stronger effect = lower value 0.99 | locus YJL129C, strain trk1, stronger effect = lower value 0.99 | locus YJL134W, strain LCB3, stronger effect = lower value 1.02 | locus YJL154C, strain vps35, stronger effect = lower value 0.997 | locus YJL164C, strain tpk1, stronger effect = lower value 0.993 | locus YJL166W, strain qcr8, stronger effect = lower value 0.977 | locus YJL168C, strain set2, stronger effect = lower value 1 | locus YJL187C, strain SWE1, stronger effect = lower value 0.98 | locus YJR043C, strain POL32, stronger effect = lower value 0.907
0.593 (active) and 1.02 (inactive): locus YJL095W, strain BCK1, stronger effect = lower value
active: locus YBR021W, strain FUR4, stronger effect = lower value 0.201 | locus YDL074C, strain BRE1, stronger effect = lower value 0.645 | locus YDL192W, strain arf1, stronger effect = lower value 0.797 | locus YDR101C, strain arx1, stronger effect = lower value 0.866 | locus YDR502C, strain sam2, stronger effect = lower value 0.908 | locus YER155C, strain BEM2, stronger effect = lower value 0.792 | locus YGL086W, strain mad1, stronger effect = lower value 0.838 | locus YGR078C, strain PAC10, stronger effect = lower value 0.828 | locus YGR252W, strain gcn5, stronger effect = lower value 0.705 | locus YHR129C, strain ARP1, stronger effect = lower value 0.898 | locus YIL066C, strain RNR3, stronger effect = lower value 0.862 | locus YIL073C, strain SPO22, stronger effect = lower value 0.594 | locus YJL187C, strain SWE1 (second series), stronger effect = lower value 0.863
